# According to PubChem BioAssay AID1259418 (Broad Institute, 2018):
# Out of some 3,400 compounds screened, about 840 (25%) were called active. Inconclusive results (about 11%) are left out. These entries were drawn from the full list. Entries with a potency or affinity are not part of this list. Unmarked numbers belong to inactive results.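 Rule for the calls: active = fitted half-maximal concentration of signal decrease at or below twice the sample's top tested concentration; inconclusive = flat curve between -70 and -30 percent, or poor fit; inactive = flat within 30 percent, signal rise, or potency above limit.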
# Experiment: T. gondii growth inhibition with IFN-gamma, dose response, cell-based, ME49Luc, HeLa, luciferase, 72 h (AID 1259418)
# Conditions: T. gondii ME49Luc in IFN-y HeLa, hits give low values, -100% = high-dose IFN-γ control wells; at 19.5 µM unless noted
row,Structure (SMILES),max activity
1,O=C(NCc1cccnc1)C1CCN(Cc2cc3ccccc3n2Cc2cccc(Cl)c2)CC1,-5.31% [at 5 µM]
2,O=C(NCCCN1CCCC1=O)C1CCN(Cc2cc3ccccc3n2Cc2ccccc2)CC1,-6.87% [at 2.6 µM]
3,Cc1cccc(Cn2c(CN3CCC(C(=O)NCCCN4CCCC4=O)CC3)cc3ccccc32)c1,13.5%
4,O=C(C1CCN(Cc2cc3ccccc3n2Cc2cccc(Cl)c2)CC1)N1CCCC1,-6.26% [at 1.35 µM]
5,O=C(NCCN1CCCC1)C1CCN(Cc2cc3ccccc3n2Cc2cccc(Cl)c2)CC1,-8.03% [at 1.35 µM]
6,Cc1ccc(Cn2c(CN3CCC(C(=O)N4CCCC4)CC3)cc3ccccc32)cc1,17.8% [at 2.6 µM]
7,CC(C)C(=O)Nc1ccc(-c2nc(-c3ccccc3)co2)cc1,-22.2% [at 10 µM]
8,Cc1ccc(OCC(=O)Nc2ccc(-c3nc(-c4cc(C)ccc4C)co3)cc2)cc1,6.76% [at 10 µM]
9,CCc1ccccc1Nc1ncnc2c1cnn2-c1ccc(C)cc1C,12.3% [at 0.68 µM]
10,COc1ccc(OC)c(S(=O)(=O)N2CCC[C@@H]2C(=O)NCCc2csc(C)n2)c1,4.67%
11,COc1cccc(-c2nc3c(s2)CN(S(=O)(=O)c2ccc(C(C)C)cc2)CC3)c1,-7.98% [at 2.6 µM]
12,Cc1cccc(-c2nc(Cn3nnc(-c4nc(-c5ccc(F)cc5)no4)c3C)c(C)o2)c1,16.4% [at 10 µM]
13,OC[C@H]1O[C@@H](n2cnc3c(NC4CCCC4)nc(Cl)nc32)[C@H](O)[C@@H]1O,22.4%
14,Cc1ccc2[nH]c(C(=O)N3CCCC3)c(NC(=O)c3ccc(Cl)cc3)c2c1,45.1% [at 5 µM]
15,COc1ccccc1-c1nc(Cn2nnc(-c3nc(-c4ccc(C)c(C)c4)no3)c2C)c(C)o1,8.96% [at 0.68 µM]
16,Cc1cccc(C(=O)Nc2c(C(=O)N3CCN(c4ccccn4)CC3)[nH]c3ccc(C)cc23)c1,-10.7% [at 5 µM]
17,CN(C)CCOCC12CCCOC1CCN(C(=O)c1cccn1C)C2 (stereo unspecified),9.21%
18,O=C(CC1Nc2c3ccccc3nc(=S)n2C1=O)NC1CCCCC1 (stereo unspecified),24.9% [at 0.68 µM]
19,O=C(Cn1c(=O)c(S(=O)(=O)c2ccccc2)cc2ccccc21)NCc1ccco1,8.5% [at 0.16 µM]
20,CCN1CCCC1CNC(=O)C1CCN(Cc2cc3ccccc3n2Cc2ccc(Cl)cc2)CC1 (stereo unspecified),9.45%
21,CCN1CCCC1CNC(=O)C1CCN(Cc2cc3ccccc3n2Cc2ccccc2C)CC1 (stereo unspecified),14% [at 2.6 µM]
22,O=C(NCc1cccnc1)C1CCN(Cc2cc3ccccc3n2Cc2cccc(F)c2)CC1,12.1% [at 0.16 µM]
23,O=C(C1CCN(Cc2cc3ccccc3n2Cc2cccc(F)c2)CC1)N1CCCC1,8.62%

row,Structure (SMILES),max activity
1,CCN1CCCC1CNC(=O)C1CCN(Cc2cc3ccccc3n2Cc2cccc(Cl)c2)CC1 (stereo unspecified),22% [at 10 µM]
2,O=C(NCc1cccnc1)C1CCN(Cc2cc3ccccc3n2Cc2ccccc2)CC1,21.3% [at 1.35 µM]
3,Cc1cccc(Cn2c(CN3CCC(C(=O)NCc4cccnc4)CC3)cc3ccccc32)c1,15.7% [at 10 µM]
4,CCc1nc(OCC(=O)Nc2ccc(Cl)c(Cl)c2)c2ccccc2n1,-17.2%
5,Cc1ccc(CNC(=O)Nc2ccc(-c3nc(-c4cc(C)ccc4C)co3)cc2)cc1,-8.13% [at 5 µM]
6,COc1ccc(CC(=O)N2CCC3(CC2)Nc2cc(OC)ccc2-n2cccc23)cc1,20.2% [at 10 µM]
7,COc1ccc(-c2nc(Nc3ccc(Br)cc3F)c3ccccc3n2)cc1,21.7%
8,O=C(NCCc1csc(-c2ccccc2)n1)[C@H]1CSCN1C(=O)COc1ccccc1,9.43%
9,Cc1ccc2c(c1C)-n1cccc1C1(CCN(C(=O)c3cccc(Cl)c3)CC1)N2,6.45%
10,O=C(C1CCCCC1)N1[C@H](CO)[C@@H]2c3ccccc3N(S(=O)(=O)c3ccccc3)C[C@@H]21,26.4%
11,O=C(C1CCCCC1)N1[C@@H](CO)[C@@H]2c3ccccc3N(S(=O)(=O)c3ccccc3)C[C@@H]21,38.7%
12,O=C(NCc1cncc2c1CCN(Cc1cccc(F)c1)C2)C1CC1,11.5%
13,O=C(CCc1ccccc1)Nc1ccc(-c2nc(-c3ccccc3)co2)cc1,120% [at 10 µM]
14,O=C(c1cccc(F)c1)N1CCCCN2[C@H](C1)[C@H](c1ccc(C#CC3(O)CCCC3)cc1)[C@@H]2CO,-13.9% [at 2.6 µM]
15,O=C(c1cccc(F)c1)N1CCCCN2[C@H](CO)[C@H](c3ccc(C#CC4(O)CCCC4)cc3)[C@H]2C1,-28.8% [at 21 µM]
16,O=C(Nc1cccc(F)c1)N1CCCCN2[C@H](C1)[C@@H](c1ccc(C#Cc3cccnc3)cc1)[C@@H]2CO,-8.44% [at 0.6 µM]
17,CCN(CCCNc1nc(-c2ccc(OC)cc2)nc2ccccc12)c1cccc(C)c1,21.1%
18,COc1ccc(NC(=O)CN2CCC3(CC2)N=C(c2ccc(F)cc2)C(=O)N3)c(OC)c1,-31.1% [at 0.35 µM]
19,COc1ccc(-c2nc(N3CCN(Cc4ccc5c(c4)OCO5)CC3)c3ccccc3n2)cc1,17.4% [at 2.6 µM]
20,Cc1ccc(N2CCN(c3nc(-c4ccc(Cl)cc4)nc4ccccc34)CC2)c(C)c1,25.4%
21,CCOc1ccccc1NC(=O)COc1nc(CC)nc2ccccc12,-13.2% [at 0.35 µM]
22,O=C(NC1CCCC1)N1CCCCN2[C@H](CO)[C@@H](c3ccc(-c4cccnc4)cc3)[C@H]2C1,11.4%
23,O=C(NC1CCCC1)N1CCCCN2[C@@H](CO)[C@@H](c3ccc(-c4cccnc4)cc3)[C@@H]2C1,33.9%
